{"source": "PubChem BioAssay (NCATS)", "note": "Records with an inconclusive call do not appear. Unmarked numbers belong to inactive results. Calls of active or inactive are those of the source. Calls follow the shape of the full dose curve; tested in HEK293 reporter line. % is scaled to controls: 0 for no effect and ±100 for the full control effect. Also: nearly all actives have a fitted effect of over 80% in size.", "data": [{"test": "qHTS for Inhibitors of the Functional Ribonucleoprotein Complex (vRNP) of Lassa (LASV) Arenavirus: Viability assay - alamar blue signal for LASV Primary Screen (AID 1347083)", "conditions": "cell viability, alamar blue fluorescence (LASV minigenome counter-screen); series mostly up to 57.5 µM; activity change, negative = reduced viability: at the top concentration", "values": [{"smiles": "C#C[C@]1(O)CC[C@H]2[C@@H]3CCc4cc(OC)ccc4[C@H]3CC[C@@]21C", "activity change, negative = reduced viability": "1.38%"}, {"smiles": "Cc1c(Cn2ccnc2)c2ccccc2n1CCC(=O)O", "activity change, negative = reduced viability": "5.01%"}, {"smiles": "CN1C[C@H](C(=O)N[C@]2(C)O[C@@]3(O)[C@@H]4CCCN4C(=O)[C@H](Cc4ccccc4)N3C2=O)C[C@@H]2c3cccc4[nH]cc(c34)C[C@H]21", "Potency": "inactive"}, {"smiles": "CCCN(CCC)C(=O)C(CCC(=O)O)NC(=O)c1ccccc1", "note": "(stereo not drawn)", "Potency": "inactive"}, {"smiles": "Cc1cc2c(OCC(CNC(C)(C)C)OC(=O)c3ccccc3)cccc2[nH]1", "note": "(stereo not drawn)", "activity change, negative = reduced viability": "-2.76%"}, {"smiles": "COc1ccc2cc1Oc1ccc(cc1)C[C@H]1c3c(cc4c(c3Oc3cc5c(cc3OC)CCN(C)[C@@H]5C2)OCO4)CCN1C", "activity change, negative = reduced viability": "-32.8%"}, {"smiles": "CC(=O)Oc1ccc(C(c2ccc(OC(C)=O)cc2)c2ccccn2)cc1", "activity change, negative = reduced viability": "3.78%"}, {"smiles": "CC(=O)OCC(=O)Nc1cc(C#N)cc(NC(=O)COC(C)=O)c1Cl", "activity change, negative = reduced viability": "-0.848%"}, {"smiles": "O=C1c2ccccc2C(=O)C1c1ccc(Br)cc1", "activity change, negative = reduced viability": "1.1%"}, {"smiles": "Oc1c(Cl)cc(Cl)c2cccnc12", "Potency": "inactive"}, {"smiles": "COC(=O)C1=C(C)NC(COC(N)=O)=C(C(=O)OC(C)C)C1c1cccc(Cl)c1Cl", "note": "(stereo not drawn)", "activity change, negative = reduced viability": "-0.7%"}, {"smiles": "COc1ccc(-n2nc(CCC(=O)N(C)O)cc2-c2ccc(Cl)cc2)cc1", "activity change, negative = reduced viability": "-18.5%"}, {"smiles": "CCCCN(CCN(CCCC)C(=O)N1CCOCC1)C(=O)N1CCOCC1", "activity change, negative = reduced viability": "-12.6%"}, {"smiles": "NS(=O)(=O)c1cc2c(cc1Cl)NCNS2(=O)=O", "Potency": "inactive"}, {"smiles": "Cc1sccc1Br", "activity change, negative = reduced viability": "19.6%"}, {"smiles": "O=Cc1ccccc1C=O", "activity change, negative = reduced viability": "4.77%"}, {"smiles": "C=CC[N+]1([C@H]2C[C@H]3[C@@H]4CC[C@H]5C[C@H](OC(C)=O)[C@@H](N6CCCCC6)C[C@]5(C)[C@H]4CC[C@]3(C)[C@H]2OC(=O)CC)CCCCC1", "activity change, negative = reduced viability": "-2.86%"}, {"smiles": "O=C(CCCCCCCCC#CI)Oc1ccccc1", "activity change, negative = reduced viability": "1.38%"}, {"smiles": "CN1CCCN=C1COC(=O)C(O)(c1ccccc1)C1CCCCC1", "note": "(stereo not drawn)", "activity change, negative = reduced viability": "-12%"}, {"smiles": "CN(C)[C@@H](CCOc1cccc2ccccc12)c1ccccc1", "activity change, negative = reduced viability": "-12.7%"}, {"smiles": "CCC(=O)O[C@]1(C(=O)SCF)[C@H](C)C[C@H]2[C@@H]3C[C@H](F)C4=CC(=O)C=C[C@]4(C)[C@@]3(F)[C@@H](O)C[C@@]21C", "activity change, negative = reduced viability": "-6.65%"}, {"smiles": "COc1ccc(-c2cc(C(F)F)nn2-c2ccc(S(N)(=O)=O)cc2)cc1F", "activity change, negative = reduced viability": "-9.82%"}, {"smiles": "O=S1(=O)c2cccc3cccc(c23)N1CCCN1CCN(c2ccc(F)cc2)CC1", "activity change, negative = reduced viability": "21.7%"}, {"smiles": "O=C1CC2(CCCC2)CC(=O)N1CCCCN1CCN(c2ncccn2)CC1", "Potency": "inactive"}, {"smiles": "CC1=C(C)C(=O)C(CCCCC#CCCCC#CCO)=C(C)C1=O", "activity change, negative = reduced viability": "-1.22%"}, {"smiles": "CC1CCc2cc(F)cc3c(=O)c(C(=O)O)cn1c23", "note": "(stereo not drawn)", "activity change, negative = reduced viability": "17.1%"}, {"smiles": "OCC(O)CN1CCN(c2ccccc2)CC1", "note": "(stereo not drawn)", "activity change, negative = reduced viability": "21.5%"}, {"smiles": "CNC(=O)CN(CCN(CCN(CC(=O)[O-])CC(=O)NC)CC(=O)[O-])CC(=O)[O-].O.[Gd+3]", "activity change, negative = reduced viability": "11%"}, {"smiles": "O=c1[nH]c2ccccc2c(=O)n1CCCl", "activity change, negative = reduced viability": "10.1%"}, {"smiles": "COC(=O)C1=C(C)NC(C)=C(C(=O)O[C@@H]2CCCN(Cc3ccccc3)C2)[C@@H]1c1cccc([N+](=O)[O-])c1", "activity change, negative = reduced viability": "-12.5%"}, {"smiles": "COc1ccc(CN(CCN(C)C)c2ccccn2)cc1", "Potency": "inactive"}, {"smiles": "O=C(Nc1ccc([N+](=O)[O-])cc1)Nc1ccc([N+](=O)[O-])cc1", "activity change, negative = reduced viability": "14.5%"}, {"smiles": "OCC(CO)N[C@H]1C[C@](O)(CO)[C@@H](O)[C@H](O)[C@H]1O", "activity change, negative = reduced viability": "6.51%"}, {"smiles": "CN(C)CCN(Cc1ccccc1)c1ccccn1", "activity change, negative = reduced viability": "-18.4%"}, {"smiles": "Oc1c(I)cc(Cl)c2cccnc12", "activity change, negative = reduced viability": "-17.8%"}, {"smiles": "CCN1CCN(c2cc(-c3ccc(F)cc3)c3c(n2)CCCCCC3)CC1", "activity change, negative = reduced viability": "16.8% [at 24.7 µM]"}, {"smiles": "NS(=O)(=O)c1cc2c(cc1Cl)NC(CSCc1ccccc1)=NS2(=O)=O", "activity change, negative = reduced viability": "7.89%"}, {"smiles": "Cc1cc(O)c(C)c(C)c1O", "activity change, negative = reduced viability": "-1.44%"}, {"smiles": "CC(C)CCCC(C)N", "note": "(stereo not drawn)", "activity change, negative = reduced viability": "0.0811%"}]}, {"test": "qHTS for Inhibitors of the Functional Ribonucleoprotein Complex (vRNP) of Lymphocytic Choriomeningitis Arenaviruses (LCMV): Viability assay - alamar blue signal for LCMV Primary Screen (AID 1347085)", "conditions": "alamar blue viability counter-screen, LCMV vRNP screen cells; series mostly up to 57.5 µM; activity change, negative = lower viability: at the top concentration", "values": [{"smiles": "C#C[C@]1(O)CC[C@H]2[C@@H]3CCc4cc(OC)ccc4[C@H]3CC[C@@]21C", "activity change, negative = lower viability": "6.52%"}, {"smiles": "Cc1c(Cn2ccnc2)c2ccccc2n1CCC(=O)O", "activity change, negative = lower viability": "5.67%"}, {"smiles": "CN1C[C@H](C(=O)N[C@]2(C)O[C@@]3(O)[C@@H]4CCCN4C(=O)[C@H](Cc4ccccc4)N3C2=O)C[C@@H]2c3cccc4[nH]cc(c34)C[C@H]21", "Potency": "inactive"}, {"smiles": "CCCN(CCC)C(=O)C(CCC(=O)O)NC(=O)c1ccccc1", "note": "(stereo not drawn)", "Potency": "inactive"}, {"smiles": "Cc1cc2c(OCC(CNC(C)(C)C)OC(=O)c3ccccc3)cccc2[nH]1", "note": "(stereo not drawn)", "activity change, negative = lower viability": "-1.23%"}, {"smiles": "COc1ccc2cc1Oc1ccc(cc1)C[C@H]1c3c(cc4c(c3Oc3cc5c(cc3OC)CCN(C)[C@@H]5C2)OCO4)CCN1C", "activity change, negative = lower viability": "-10.3%"}, {"smiles": "CC(=O)Oc1ccc(C(c2ccc(OC(C)=O)cc2)c2ccccn2)cc1", "activity change, negative = lower viability": "17.6%"}, {"smiles": "CC(=O)OCC(=O)Nc1cc(C#N)cc(NC(=O)COC(C)=O)c1Cl", "activity change, negative = lower viability": "-1.03%"}, {"smiles": "O=C1c2ccccc2C(=O)C1c1ccc(Br)cc1", "activity change, negative = lower viability": "0.702%"}, {"smiles": "Oc1c(Cl)cc(Cl)c2cccnc12", "Potency": "inactive"}, {"smiles": "COC(=O)C1=C(C)NC(COC(N)=O)=C(C(=O)OC(C)C)C1c1cccc(Cl)c1Cl", "note": "(stereo not drawn)", "activity change, negative = lower viability": "-0.034%"}, {"smiles": "COc1ccc(-n2nc(CCC(=O)N(C)O)cc2-c2ccc(Cl)cc2)cc1", "activity change, negative = lower viability": "-8.98%"}, {"smiles": "CCCCN(CCN(CCCC)C(=O)N1CCOCC1)C(=O)N1CCOCC1", "activity change, negative = lower viability": "-11.1%"}, {"smiles": "NS(=O)(=O)c1cc2c(cc1Cl)NCNS2(=O)=O", "Potency": "inactive"}, {"smiles": "Cc1sccc1Br", "activity change, negative = lower viability": "-1.18%"}, {"smiles": "O=Cc1ccccc1C=O", "activity change, negative = lower viability": "-2.67%"}, {"smiles": "C=CC[N+]1([C@H]2C[C@H]3[C@@H]4CC[C@H]5C[C@H](OC(C)=O)[C@@H](N6CCCCC6)C[C@]5(C)[C@H]4CC[C@]3(C)[C@H]2OC(=O)CC)CCCCC1", "activity change, negative = lower viability": "-6.4%"}, {"smiles": "O=C(CCCCCCCCC#CI)Oc1ccccc1", "activity change, negative = lower viability": "-9.47%"}, {"smiles": "CN1CCCN=C1COC(=O)C(O)(c1ccccc1)C1CCCCC1", "note": "(stereo not drawn)", "activity change, negative = lower viability": "2.35%"}, {"smiles": "CN(C)[C@@H](CCOc1cccc2ccccc12)c1ccccc1", "Potency": "inactive"}, {"smiles": "CCC(=O)O[C@]1(C(=O)SCF)[C@H](C)C[C@H]2[C@@H]3C[C@H](F)C4=CC(=O)C=C[C@]4(C)[C@@]3(F)[C@@H](O)C[C@@]21C", "activity change, negative = lower viability": "-88.7%"}, {"smiles": "COc1ccc(-c2cc(C(F)F)nn2-c2ccc(S(N)(=O)=O)cc2)cc1F", "activity change, negative = lower viability": "1.48%"}, {"smiles": "O=S1(=O)c2cccc3cccc(c23)N1CCCN1CCN(c2ccc(F)cc2)CC1", "activity change, negative = lower viability": "12.7%"}, {"smiles": "O=C1CC2(CCCC2)CC(=O)N1CCCCN1CCN(c2ncccn2)CC1", "Potency": "inactive"}, {"smiles": "CC1=C(C)C(=O)C(CCCCC#CCCCC#CCO)=C(C)C1=O", "activity change, negative = lower viability": "-0.161%"}, {"smiles": "CC1CCc2cc(F)cc3c(=O)c(C(=O)O)cn1c23", "note": "(stereo not drawn)", "activity change, negative = lower viability": "35%"}, {"smiles": "OCC(O)CN1CCN(c2ccccc2)CC1", "note": "(stereo not drawn)", "activity change, negative = lower viability": "12.6%"}, {"smiles": "CNC(=O)CN(CCN(CCN(CC(=O)[O-])CC(=O)NC)CC(=O)[O-])CC(=O)[O-].O.[Gd+3]", "activity change, negative = lower viability": "2.81%"}, {"smiles": "O=c1[nH]c2ccccc2c(=O)n1CCCl", "activity change, negative = lower viability": "-3.95%"}, {"smiles": "COC(=O)C1=C(C)NC(C)=C(C(=O)O[C@@H]2CCCN(Cc3ccccc3)C2)[C@@H]1c1cccc([N+](=O)[O-])c1", "activity change, negative = lower viability": "-10.4%"}, {"smiles": "COc1ccc(CN(CCN(C)C)c2ccccn2)cc1", "Potency": "inactive"}, {"smiles": "O=C(Nc1ccc([N+](=O)[O-])cc1)Nc1ccc([N+](=O)[O-])cc1", "activity change, negative = lower viability": "12.9%"}, {"smiles": "OCC(CO)N[C@H]1C[C@](O)(CO)[C@@H](O)[C@H](O)[C@H]1O", "activity change, negative = lower viability": "3.99%"}, {"smiles": "CN(C)CCN(Cc1ccccc1)c1ccccn1", "activity change, negative = lower viability": "4.22%"}, {"smiles": "Oc1c(I)cc(Cl)c2cccnc12", "activity change, negative = lower viability": "0.226%"}, {"smiles": "CCN1CCN(c2cc(-c3ccc(F)cc3)c3c(n2)CCCCCC3)CC1", "activity change, negative = lower viability": "5.74% [at 24.7 µM]"}, {"smiles": "NS(=O)(=O)c1cc2c(cc1Cl)NC(CSCc1ccccc1)=NS2(=O)=O", "activity change, negative = lower viability": "14.1%"}, {"smiles": "Cc1cc(O)c(C)c(C)c1O", "activity change, negative = lower viability": "1.28%"}, {"smiles": "CC(C)CCCC(C)N", "note": "(stereo not drawn)", "activity change, negative = lower viability": "2.87%"}]}]}
